About 83,000 compounds went through this panel and 20% of them were active in at least one assay; those are over-represented in the sample as a whole.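 Cell lines were cultured in 96-well plates, exposed to a single compound concentration, and assessed for percent growth 48 hours later.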 A number with no mark means an inactive call. Calls of active or inactive are those of the source. How the source made its calls: active means growth percent below 10; inactive means the rest.
What was measured:
Assay in all cases: NCI-60 one-dose screen, 48 h (100 = growth as untreated, 0 = no growth, -100 = all killed)
Conditions in all cases: 10 µM unless noted
RPMI-8226 leukemia = test system: RPMI-8226 leukemia
OVCAR-8 ovarian = test system: OVCAR-8 ovarian
OVCAR-4 ovarian = test system: OVCAR-4 ovarian
SK-OV-3 ovarian = test system: SK-OV-3 ovarian
IGROV1 ovarian = test system: IGROV1 ovarian
OVCAR-3 ovarian = test system: OVCAR-3 ovarian
HS 578T breast = test system: HS 578T breast
NCI/ADR-RES ovarian = test system: NCI/ADR-RES ovarian
T-47D breast = test system: T-47D breast
OVCAR-5 ovarian = test system: OVCAR-5 ovarian

| SMILES | growth (RPMI-8226 leukemia) | growth (OVCAR-8 ovarian) | growth (OVCAR-4 ovarian) | growth (SK-OV-3 ovarian) | growth (IGROV1 ovarian) | growth (OVCAR-3 ovarian) | growth (HS 578T breast) | growth (NCI/ADR-RES ovarian) | growth (T-47D breast) | growth (OVCAR-5 ovarian) |
| --- | --- | --- | --- | --- | --- | --- | --- | --- | --- | --- |
| Cn1c2c(c(=O)[nH]c1=O)NC1=C(C(=O)c3ccccc31)C1(C=C(O)c3ccccc31)N2 (stereo not given) | 105% | 107% | 71.3% | 111% | 95.5% | 95.4% | 110% | 117% | 108% | – |
| NCCCNc1nc2ccccc2c2c(=O)c3cc(F)ccc3sc12 | -2.73% (active) | 2.1% (active) | 33% | – | 20.1% | -16.4% (active) | 34.6% | 11.4% | -39% (active) | – |
| O=c1oc2ccc(Cl)cc2c(=O)n1-c1ccc(I)cc1F | -25.3% (active) | 8.73% (active) | 16.1% | 7.52% (active) | 14.9% | 6.61% (active) | -0.395% (active) | 5.51% (active) | -6.79% (active) | – |
| Clc1ccc(Nc2nnc(-c3ccc4c(c3)OCO4)o2)cc1 | 91.1% | 94.2% | 102% | 102% | 101% | 114% | 109% | 98.6% | 82.5% | – |
| Cn1c(/C=C(\C#N)c2ccccc2)nc2c(N3CCOCC3)nc(Cl)nc21 | -24.3% (active) | 8.78% (active) | -58.4% (active) | – | -61.7% (active) | -91.8% (active) | -20% (active) | 3.17% (active) | – | – |
| Cc1cc(Br)c(N)c(Br)c1 | 99.5% | 101% | 94.9% | 83.3% | 110% | 108% | 109% | 98% | – | – |
| CC[C@@H](C)[C@H](NC(=O)Cn1cc(CNC(=O)[C@@H](NC(=O)OCc2ccccc2)C(C)C)nn1)C(=O)O | 106% | 96.2% | 111% | 109% | 113% | 119% | 104% | 105% | 116% | – |
| O=C(Nc1ccc(F)cc1F)c1cc(Cl)ccc1O | 1.46% (active) | 10.6% | 16.6% | -11.2% (active) | 19.3% | 7.98% (active) | 9.26% (active) | 7.62% (active) | -12.4% (active) | – |
| CCCCCCC(O)(c1ccc(F)cc1)C(CN1CCOCC1)c1ccccc1 (stereo not given) | 16.9% | 33.5% | 31.7% | 76.7% | 44% | 2.28% (active) | 51.6% | 17.2% | 14.3% | – |
| C[C@@H](C(=O)NCCCC#Cc1cnc(Nc2ccc(C#N)cc2)nc1NC1CC1)N(C)C(=O)/C=C/CN(C)C | 14.9% | 55.9% | 38.7% | – | 41.1% | 29.3% | 59% | 78.2% | 54.9% | – |
| O=C(c1nc2ccccc2[nH]1)C1C(c2ccc([N+](=O)[O-])cc2)C2CC3CCCCC3N2[C@@]12C(=O)Nc1cc(Cl)ccc12 (stereo not given in full) | 6.29% (active) | 35% | 20.6% | – | 24.9% | 29.6% | 54.6% | 29.2% | 28.8% | – |
| FC(F)(F)c1cccc(Nc2nc(-c3ccccc3)nc3ncccc23)c1 | -39.8% (active) | 89.4% | – | – | 98.8% | 32.2% | -49.5% (active) | 86.3% | 82.9% | 107% |
| COC(=O)/C(CCC=C(C)C)=C1\[C@@H](OC(C)=O)C[C@@]2(C)[C@H]1C[C@@H](O)[C@H]1[C@@]3(C)CC[C@H](NCCCNCCCCNCCCN)[C@@H](C)[C@@H]3CC[C@@]12C | 20.2% | 54.6% | 85.1% | – | 41.9% | 83% | 82.7% | 65.9% | 57% | – |
| COc1ccc(-c2cn[nH]c2-c2cc(OC)c(OC)c(OC)c2)cc1OCc1ccccc1 | 8.45% (active) | 40.1% | 50.1% | 12.5% | 44.8% | 10.3% | 6.1% (active) | -22.2% (active) | 23.9% | – |
| CN1C(=O)N(C)C2(c3ccccc3)OC(=S)NC12c1ccccc1 (stereo not given) | 109% | 100% | 96.1% | 92% | 103% | 97.4% | 108% | 108% | 95.4% | – |
| COc1ccc(C2Nc3ncnc(N)c3N=C3c4ccccc4C(=O)C32)cc1 (stereo not given) | 80% | 108% | 82.8% | 84.7% | 79.4% | 83.9% | 94.5% | 105% | 80.8% | – |
| Cc1ccc(NCCNCC(O)CO)c2c(=O)c3ccccc3sc12 (stereo not given) | 34.6% | 14.2% | 34.7% | 31.8% | 24.3% | 29.9% | – | 26.8% | 53.8% | – |
| O=C(Cc1ccccc1)NC(c1ccc(Cl)cc1)c1c(O)ccc2ccccc12 (stereo not given) | -20.8% (active) | 5.43% (active) | 21.7% | 36.1% | – | -22.9% (active) | 54.1% | 9.15% (active) | 10.8% | – |
| COc1cc(C(=O)Nc2ccc(-c3nc4ccccc4[nH]3)cc2)cc(OC)c1OC | 19.2% | 27.1% | 61.6% | 56.1% | 46.8% | 9.3% (active) | 72.5% | 52.5% | 60% | – |
| O=C(CSc1ccc2nnc(-c3cccc(F)c3)n2n1)Nc1ccc2c(c1)OCO2 | 52.3% | 53.4% | – | – | 54.8% | 48.3% | 76.4% | 48.4% | 56.2% | 113% |
| COC(=O)C1=Nc2ccc(F)cc2/C1=C/c1sc(=S)[nH]c1O | -9.01% (active) | 13.3% | 58.2% | 28.5% | 14.4% | -1.67% (active) | 23.1% | 7.28% (active) | 61.2% | – |
| CC[C@H](C)[C@@H](C(=O)OC)n1cc(CNC(=O)[C@@H](Cc2ccccc2)NC(=O)OCc2ccccc2)nn1 | 90.1% | 91.3% | 105% | 109% | 92.2% | 115% | 101% | 94.4% | 107% | – |
| C1CCN(c2nc(N3CCCCC3)nc(N3CCOCC3)n2)CC1 | 100% | 96.4% | 96% | 99.6% | 104% | 118% | – | 103% | – | – |
| Cc1cccc(NC(=O)c2sc3nc4c(cc3c2N)CCCC4)c1C | 7.76% (active) | 23% | 65.3% | 32.5% | 40.7% | -10.1% (active) | 25.1% | -15.8% (active) | – | – |
| NCCOc1ccccc1/C=C1\c2ccccc2-c2ccc([N+](=O)[O-])cc21 | -48.6% (active) | -38.7% (active) | 30.3% | – | 23.8% | -49.8% (active) | 26.3% | 23.5% | 12.5% | – |
| CCOc1cc2c(cc1OCC)C(c1cc(C)c(O)c(C)c1)NCC2 (stereo not given) | 77.5% | 92.2% | 95.9% | 101% | 101% | 101% | 107% | 84.4% | 91.6% | – |
| CCOC(=O)c1sc(-c2ccc(OS(=O)(=O)C[C@]34CCC(CC3=O)C4(C)C)c(C=O)c2)nc1C | – | 11.6% | 18.6% | – | -21.8% (active) | -5% (active) | 31.6% | 11% | – | 46.9% |
| O=C(/C=C/c1ccccn1)c1ccc(OCc2nnc(-c3ccc(Cl)cc3)o2)cc1 | – | 20.8% | 31% | 26.8% | -22.6% (active) | 18.6% | 65.7% | 42.5% | -13.7% (active) | 89.6% |

Source: PubChem BioAssay (NCI)
